Test results reported in PubChem BioAssay AID1159580 (chemical genetic matrix, 2015).
Among all 5,500 compounds or so, about 2,000 (36%) were called active. Not shown: some 18% with an inconclusive outcome. Rule as the data show it: active = normalized growth mostly below about 0.91 (no sharp cut-off); inconclusive = no clear call, values can overlap the other calls; inactive = mostly above about 0.92. This is one part of the list.

Assay: chemical genetic growth profiling, strain panel (AID 1159580);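 also: tested at 20 µM; growth read once vehicle control cultures reached saturation at 30 °C; 1 = growth at the plate median or of vehicle wells; lower values mean less growth of the strain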
Conditions: growth OD
[1] = S. cerevisiae deletion strains, locus YAL013W, strain DEP1, hits give low values
[2] = S. cerevisiae deletion strains, locus YBR229C, strain ROT2, hits give low values
[3] = S. cerevisiae deletion strains, locus YCL061C, strain MRC1, hits give low values
[4] = S. cerevisiae deletion strains, locus YDL101C, strain DUN1, hits give low values
[5] = S. cerevisiae deletion strains, locus YDR150W, strain NUM1, hits give low values
[6] = S. cerevisiae deletion strains, locus YEL061C, strain CIN8, hits give low values
[7] = S. cerevisiae deletion strains, locus YGR078C, strain PAC10, hits give low values
[8] = S. cerevisiae deletion strains, locus YHR030C, strain SLT2, hits give low values
[9] = S. cerevisiae deletion strains, locus YHR087W, strain rtc3, hits give low values
[10] = S. cerevisiae deletion strains, locus YJR043C, strain POL32, hits give low values
[11] = S. cerevisiae deletion strains, locus YJR075W, strain HOC1, hits give low values
[12] = S. cerevisiae deletion strains, locus YKL190W, strain CNB1, hits give low values
[13] = S. cerevisiae deletion strains, locus YLR039C, strain RIC1, hits give low values
[14] = S. cerevisiae deletion strains, locus YLR058C, strain SHM2 (second series), hits give low values
[15] = S. cerevisiae deletion strains, locus YLR085C, strain ARP6, hits give low values
[16] = S. cerevisiae deletion strains, locus YLR262C, strain YPT6, hits give low values
[17] = S. cerevisiae deletion strains, locus YML094W, strain GIM5, hits give low values
[18] = S. cerevisiae deletion strains, locus YMR219W, strain ESC1, hits give low values
[19] = S. cerevisiae deletion strains, locus YMR263W, strain SAP30, hits give low values
[20] = S. cerevisiae deletion strains, locus YMR307W, strain GAS1, hits give low values
[21] = S. cerevisiae deletion strains, locus YNL153C, strain GIM3, hits give low values
[22] = S. cerevisiae deletion strains, locus YNL298W, strain CLA4 (second series), hits give low values
[23] = S. cerevisiae deletion strains, locus YNL322C, strain KRE1, hits give low values
[24] = S. cerevisiae deletion strains, locus YNR030W, strain Alg12, hits give low values
[25] = S. cerevisiae deletion strains, locus YOL006C, strain TOP1, hits give low values
[26] = S. cerevisiae deletion strains, locus YPL055C, strain LGE1, hits give low values
[27] = S. cerevisiae deletion strains, locus YPL241C, strain CIN2, hits give low values
[28] = S. cerevisiae deletion strains, locus YPR135W, strain CTF4, hits give low values
[29] = S. cerevisiae strains, strain wild type, hits give low values
[30] = S. cerevisiae deletion strains, locus YNL128W, strain TEP1, hits give low values

Measured: normalized growth

COc1cc(/C=C2/N=C(c3ccccc3I)OC2=O)cc(OC)c1OC
inactive: [1] 1 | [2] 1.01 | [3] 1.01 | [4] 1.03 | [5] 0.888 | [6] 0.984 | [7] 1 | S. cerevisiae deletion strains, locus YGR229C, strain SMI1, hits give low values 0.981 | [8] 0.956 | [9] 1.01 | [10] 1 | [11] 1.01 | [12] 0.995 | [13] 0.964 | [14] 0.996 | [15] 1.01 | [16] 0.947 | [17] 1.02 | [18] 1 | [19] 1 | [20] 0.961 | [21] 1.01 | [22] 1.01 | [23] 0.994 | [24] 0.982 | [25] 0.998 | [26] 1.12 | [27] 0.967 | [28] 0.903 | [29] 0.989

COc1cc(/C=C2/SC(=S)NC2=O)cc(OC)c1OC
inactive: [5] 0.897 | [6] 0.977 | [8] 0.87 | [9] 0.911 | [10] 0.948 | [15] 0.845 | [17] 0.969 | [20] 0.887 | [30] 0.977 | [22] 0.912 | [24] 0.922 | [26] 0.881 | [27] 0.885 | [28] 0.809
active: [1] 0.915 | [2] 0.894 | [4] 0.865 | [7] 0.877 | [11] 0.822 | [13] 0.725 | [14] 0.919 | [16] 0.73 | [18] 0.926 | [19] 0.901 | [21] 0.92 | [23] 0.926

COc1cc(/C=C/C=O)cc(OC)c1OC
inactive: [1] 1.03 | S. cerevisiae deletion strains, locus YBR021W, strain FUR4, hits give low values 1.01 | [2] 1.01 | S. cerevisiae deletion strains, locus YCL029C, strain bik1, hits give low values 1.03 | S. cerevisiae deletion strains, locus YDL035C, strain GPR1, hits give low values 1.04 | S. cerevisiae deletion strains, locus YDL074C, strain BRE1, hits give low values 1.07 | [4] 1.02 | S. cerevisiae deletion strains, locus YDL185W, strain tfp1, hits give low values 1 | S. cerevisiae deletion strains, locus YDL192W, strain arf1, hits give low values 1.02 | S. cerevisiae deletion strains, locus YDR101C, strain arx1, hits give low values 1.02 | S. cerevisiae deletion strains, locus YDR162C, strain NBP2, hits give low values 1.07 | S. cerevisiae deletion strains, locus YDR318W, strain mcm21, hits give low values 1.03 | S. cerevisiae deletion strains, locus YDR388W, hits give low values 1.01 | S. cerevisiae deletion strains, locus YDR502C, strain sam2, hits give low values 1.02 | S. cerevisiae deletion strains, locus YER110C, hits give low values 1 | S. cerevisiae deletion strains, locus YER155C, strain BEM2, hits give low values 1.02 | S. cerevisiae deletion strains, locus YER167W, strain BCK2, hits give low values 1.02 | S. cerevisiae deletion strains, locus YGL078C, strain dbp3, hits give low values 1.01 | S. cerevisiae deletion strains, locus YGL086W, strain mad1, hits give low values 1.02 | S. cerevisiae deletion strains, locus YGL248W, strain PDE1, hits give low values 1.04 | [7] 1.04 | S. cerevisiae deletion strains, locus YGR135W, strain pre9, hits give low values 0.998 | S. cerevisiae deletion strains, locus YGR252W, strain gcn5, hits give low values 1.03 | S. cerevisiae deletion strains, locus YHR079C, strain IRE1 (second series), hits give low values 1 | S. cerevisiae deletion strains, locus YHR094C, strain hxt1, hits give low values 0.995 | S. cerevisiae deletion strains, locus YHR129C, strain ARP1, hits give low values 1.02 | S. cerevisiae deletion strains, locus YHR200W, strain rpn10, hits give low values 1.01 | S. cerevisiae deletion strains, locus YIL066C, strain RNR3, hits give low values 1.02 | S. cerevisiae deletion strains, locus YIL073C, strain SPO22, hits give low values 1.06 | S. cerevisiae deletion strains, locus YIL125W, strain kgd1, hits give low values 1 | S. cerevisiae deletion strains, locus YIR030C, strain dcg1, hits give low values 1.01 | S. cerevisiae deletion strains, locus YJL095W, strain BCK1, hits give low values 1.06 | S. cerevisiae deletion strains, locus YJL134W, strain LCB3, hits give low values 1.01 | S. cerevisiae deletion strains, locus YJL168C, strain set2, hits give low values 0.997 | S. cerevisiae deletion strains, locus YJL187C, strain SWE1 (second series), hits give low values 1.04 | [10] 1.06 | S. cerevisiae deletion strains, locus YKL009W, strain mrt4, hits give low values 1.01 | S. cerevisiae deletion strains, locus YKL068W, hits give low values 0.994 | S. cerevisiae deletion strains, locus YKL085W, strain MDH1 (second series), hits give low values 1.01 | S. cerevisiae deletion strains, locus YKL085W, strain MDH1, hits give low values 1.01 | [12] 1.01 | S. cerevisiae deletion strains, locus YKR001C, strain vps1, hits give low values 1.07 | [13] 1.14 | S. cerevisiae deletion strains, locus YLR058C, strain SHM2, hits give low values 1.03 | S. cerevisiae deletion strains, locus YLR102C, strain apc9, hits give low values 0.999 | [16] 1.13 | S. cerevisiae deletion strains, locus YLR268W, strain sec22, hits give low values 1.03 | S. cerevisiae deletion strains, locus YLR342W, strain FKS1 (second series), hits give low values 1.09 | S. cerevisiae deletion strains, locus YLR371W, strain rom2, hits give low values 0.991 | S. cerevisiae deletion strains, locus YLR418C, strain cdc73, hits give low values 1.02 | S. cerevisiae deletion strains, locus YML016C, strain PPZ1, hits give low values 1.02 | S. cerevisiae deletion strains, locus YML032C, strain rad52, hits give low values 1.03 | S. cerevisiae deletion strains, locus YML124C, strain tub3, hits give low values 0.996 | S. cerevisiae deletion strains, locus YMR078C, strain ctf18, hits give low values 0.994 | S. cerevisiae deletion strains, locus YMR223W, strain ubp8, hits give low values 1.01 | [19] 1.03 | [20] 1.06 | S. cerevisiae deletion strains, locus YNL067W, strain RPL9B, hits give low values 1.03 | [30] 1.03 | S. cerevisiae deletion strains, locus YNL233W, strain BNI4, hits give low values 1.04 | S. cerevisiae deletion strains, locus YNL250W, strain rad50, hits give low values 1 | S. cerevisiae deletion strains, locus YNL271C, strain bni1, hits give low values 1 | S. cerevisiae deletion strains, locus YNL298W, strain CLA4, hits give low values 0.995 | S. cerevisiae deletion strains, locus YNL307C, strain MCK1, hits give low values 1 | S. cerevisiae deletion strains, locus YNR052C, strain pop2, hits give low values 1 | [25] 1.22 | S. cerevisiae deletion strains, locus YOL012C, strain htz1 0.967 | S. cerevisiae deletion strains, locus YOL147C, strain pex11, hits give low values 1.01 | S. cerevisiae deletion strains, locus YOR061W, strain CKA2, hits give low values 1.04 | S. cerevisiae deletion strains, locus YOR069W, strain VPS5, hits give low values 1.01 | S. cerevisiae deletion strains, locus YOR136W, strain idh2, hits give low values 1.01 | S. cerevisiae deletion strains, locus YOR144C, strain elg1, hits give low values 0.998 | S. cerevisiae deletion strains, locus YOR184W, strain ser1, hits give low values 1.07 | S. cerevisiae deletion strains, locus YOR316C, strain cot1, hits give low values 0.988 | [26] 1.08 | [27] 1.01 | S. cerevisiae deletion strains, locus YPR119W, strain clb2, hits give low values 0.995 | S. cerevisiae deletion strains, locus YPR141C, strain kar3, hits give low values 1 | S. cerevisiae deletion strains, locus YPR163C, strain tif3, hits give low values 1.02 | S. cerevisiae deletion strains, locus YPR167C, strain met16, hits give low values 1.01 | S. cerevisiae deletion strains, strain wtn01, hits give low values 1.03 | [29] 1.05

CNS(=O)(=O)c1cc(Br)ccc1S(=O)c1ccccc1C(=O)O (stereo not drawn)
active: [17] 1.15 [resistant]
inactive: [1] 1 | [2] 1 | [3] 1 | [4] 1.05 | [5] 1.01 | [6] 1.02 | [7] 1.01 | [8] 0.98 | [9] 1.03 | S. cerevisiae deletion strains, locus YJL187C, strain SWE1, hits give low values 1 | [10] 1 | [11] 0.997 | [12] 0.982 | [13] 1.01 | [14] 0.992 | [15] 0.983 | [16] 1.02 | [18] 1.01 | [19] 0.984 | [20] 0.942 | [21] 1.03 | [22] 0.995 | [23] 1.01 | [24] 1.03 | [25] 0.975 | [26] 1.04 | [27] 1.04 | [28] 1.15 | [29] 0.968
